Assay outcomes from PubChem.
M1 ag parental = counter-screen for M1 agonists: effect in parental CHO-K1 cells | Fluo-8 calcium fluorescence; scaled to maximal ATP response, vehicle zero | activation, % at 3 µM | 360,000 compounds, 0.48% hits | AID 602248, 2012; in the data active = activation above about 15%;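 also: untransfected CHO-K1 host cells lacking M1 receptor as counterscreen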
M4 ag = human M4 muscarinic receptor agonists, primary screen, CHO-K1 cells, Fluo-8 calcium fluorescence. Muscarinic acetylcholine receptor M4 (Homo sapiens), P08173. CHO-K1 hM4/Gqi5; vehicle 0%, full acetylcholine response 100%. activation, % at 3 µM. 360,000 compounds, 0.14% hits. AID 624127, 2012;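 active = activation above the run mean over all test wells plus 3 SD, cut at about 32% in these data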;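 also: peak over basal fluorescence ratio per well then scaled between controls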
Target sequence (P08173 whole entry, looked up): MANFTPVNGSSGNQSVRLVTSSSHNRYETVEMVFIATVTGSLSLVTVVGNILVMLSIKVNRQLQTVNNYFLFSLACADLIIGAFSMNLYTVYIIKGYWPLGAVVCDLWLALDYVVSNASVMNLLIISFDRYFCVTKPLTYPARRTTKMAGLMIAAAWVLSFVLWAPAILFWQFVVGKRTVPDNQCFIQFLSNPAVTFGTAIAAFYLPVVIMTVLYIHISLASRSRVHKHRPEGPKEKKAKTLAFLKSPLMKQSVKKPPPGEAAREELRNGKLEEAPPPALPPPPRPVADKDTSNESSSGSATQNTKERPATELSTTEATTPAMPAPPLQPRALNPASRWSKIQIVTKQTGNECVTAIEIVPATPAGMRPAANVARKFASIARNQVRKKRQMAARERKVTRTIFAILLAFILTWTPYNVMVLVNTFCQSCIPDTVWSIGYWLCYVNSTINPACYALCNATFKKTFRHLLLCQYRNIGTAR
M1 PAM parental = nonselective calcium activators in parental CHO-K1 cells, primary screen, counter-screen for M1 PAM project, cell-based, Fluo-8 calcium fluorescence, full deck, 1536-well | ATP EC20; 0% at ATP EC20, 100% at ATP max | activation, % at 3 µM | AID 602247, 2012 | 360,000 compounds, 0.02% hits;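 active = activation above the run cutoff, the mean activation of all test compounds plus 3 SD, cut at about 40% in these data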;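 also: peak over basal fluorescence ratio in a 140 s read after ATP addition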
CHRM4 antagonist = human M4 muscarinic receptor antagonists, primary screen, CHO cells, Fluo-8 calcium fluorescence | Muscarinic acetylcholine receptor M4 (Homo sapiens), P08173 | inhibition, % at 3 µM | CHO-hM4 cells, ACh EC80 | 360,000 compounds, 0.73% hits;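 active = inhibition above its plate's cutoff, the mean inhibition of sample wells plus 3 SD, cut at about 27% in these data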
CHO-K1 Ca antag = counter-screen for M1 antagonists: effect in parental CHO-K1 cells; ATP-induced calcium, Fluo-8 fluorescence; 360,000 compounds, 0.6% hits; AID 602250; inhibition, % at 3 µM;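 active = inhibition above a per-plate cutoff, the plate's mean sample inhibition plus 3 SD, cut at about 24% in these data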
M4 PAM = human M4 muscarinic receptor positive allosteric modulators, primary screen, CHO-K1 cells, Fluo-8 calcium fluorescence | 360,000 compounds, 0.4% hits | CHO-K1 hM4/Gqi5, ACh EC20; 0% = ACh EC20, 100% = maximal ACh | activation, % at 3 µM | AID 624126, 2012;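 active = activation above its plate's cutoff, the mean activation of sample wells plus 3 SD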
Of the large screens only hits and unclear results are named; the others gave an inactive call; ! = not confirmed by another sample. In the library only some 2% were active in any assay of this set; here they are far more common.

Cc1cc(C)c2nc(NC(=O)c3ccc(OCC4CCCO4)cc3)sc2c1 (stereo not drawn)	none
C[C@H](CO)N1C[C@H](C)[C@@H](CN(C)C(=O)Nc2ccc(C(F)(F)F)cc2)Oc2c(NC(=O)Nc3ccc4c(c3)OCO4)cccc2C1=O	none
Cc1c(OC(C)C(=O)NCC2CCC(C(=O)O)CC2)ccc2c3c(c(=O)oc12)CCCC3 (stereo not drawn)	none
COc1cc(-c2noc(C3CCCN(C(=O)c4ccccc4)C3)n2)cc(OC)c1OC (stereo not drawn)	M4 PAM 13.6
CCOC(=O)c1ccc2c(c1)n(CC)c(/C=C/N(C)c1ccccc1)[n+]2CC	none
Cc1ccc(-c2csc(NC(=O)c3cc([N+](=O)[O-])ccc3N3CCOCC3)n2)cc1	none
c1ccc(Oc2cnc3ccccc3n2)cc1	none
COc1ccc(CN(C)CC(O)COC(c2ccccc2)c2ccccc2)c(OC)c1OC (stereo not drawn)	M1 ag parental 28
c1ccc(CCCN2CCOCC2)cc1	M4 PAM 17.2
CN1CCN(C(=O)c2ccc3c(Cl)c4c(nc3c2)CCCC4)CC1	M4 PAM 15.3
COc1ccccc1NC(=O)C(=O)NCc1ccncc1	CHO-K1 Ca antag 25.3
Cc1ccc(S(=O)(=O)c2cccc(S(=O)(=O)N3CCCC3)c2)cc1S(=O)(=O)N1CCCC1	CHRM4 antagonist 81.4
O=C(NC(NCC1CCCO1)C(Cl)(Cl)Cl)c1cccc2ccccc12 (stereo not drawn)	none
CCOC(=O)C1=C(C)N(c2ccccc2)C(=O)NC1c1cccc([N+](=O)[O-])c1 (stereo not drawn)	CHRM4 antagonist 75
Cn1nc(C(C)(C)C)c([N+](=O)[O-])c1C(=O)NC(C)(C)C	M4 PAM 32
Cc1ccc(NC(=O)CN(C)S(=O)(=O)c2cccc3cccnc23)cc1	none
Cn1c(O)c(/C=N/Nc2ccccc2)c(=O)n(C)c1=O	none
Cc1ccc(NC(=O)COC(=O)CN2C(=O)NC3(CCCC3)C2=O)cc1Cl	none
O=C(Nc1cc(Sc2ccccn2)cc([N+](=O)[O-])c1)c1cccc(Cl)c1	none
CCN(CC)c1ccc2c(c1)OC(N)=C(C#N)C2c1cccnc1 (stereo not drawn)	M1 ag parental 17
CCOC(=O)c1sc(NC(=O)Nc2ccc(Cl)cc2)cc1C	CHRM4 antagonist 33, CHO-K1 Ca antag 46
c1ccc(-c2nn3c(C4CCCCC4)nnc3s2)cc1	CHO-K1 Ca antag 25.5
CCN(CC)CCNC(=O)c1ccc(NC(=O)c2ccc3c(c2)CCC3)cc1	none
Cc1ccc(S(=O)(=O)n2nnc3ccccc32)c(C)c1C	M4 PAM 24
CCCCc1cc(=O)oc2cc(OCC(=O)N3CCC(C(=O)O)(c4ccccc4)CC3)ccc12	none
FC(F)Oc1ccc(NC(=S)NCc2ccccc2)cc1	CHO-K1 Ca antag 27.6
O=C1COc2ccc(S(=O)(=O)CCC(=O)N3CCN(c4cccc(Cl)c4)CC3)cc2N1	none
COc1cc2nc(C3CCC3)nc(N3CCN(c4ccccn4)CC3)c2cc1OC	none
C[C@H](CO)N1C[C@H](C)[C@@H](CN(C)Cc2ccc(Oc3ccccc3)cc2)Oc2c(NC(=O)c3ccncc3)cccc2C1=O	M1 PAM parental 46
Oc1ccc(-c2nc(-c3ccc(O)c(O)c3)cs2)cc1	none
CC(=O)OCCn1c(C)[n+](CCOC(C)=O)c2cc(Cl)c(Cl)cc21	none
CCN(CC)CCNC(=O)c1ccc(NC(=O)Cc2ccccc2F)cc1	none
COc1ccc(OC)c(C2(O)CSC(=Nc3cccnc3)N2Cc2ccco2)c1 (stereo not drawn)	none
Cc1cccc(C(=O)Nc2ccc(O)cc2)c1	none
CNC(=S)N(CCN(C)C)Cc1cc2cc3c(cc2[nH]c1=O)OCO3	none
CC(C)C[C@H]1CN([C@@H](Cc2ccccc2)CN2CCC[C@@H]2CN2C(=O)C(=O)NC[C@@H]2Cc2ccc(O)cc2)C(=O)C(=O)N1CC1CCCCC1	CHO-K1 Ca antag 30.2
COc1cccc(C(=O)NCCS(=O)(=O)NCc2ccco2)c1	CHO-K1 Ca antag 37
CC(=O)N1CCN=C1SCc1cccc(Cl)c1	none
COC(=O)[C@@]12C[C@@H](CC(=O)NCc3cccc(C(F)(F)F)c3)C(=O)N(CCc3ccc(OC)c(OC)c3)C1=CCC(C)(C)C2	M4 ag 33, CHRM4 antagonist 27 (no result: M1 ag parental, M1 PAM parental, CHO-K1 Ca antag)
CC1(C)Cc2cccc(OCC(=O)OCC(=O)Nc3ccc(C(N)=O)cc3)c2O1	none
Cc1cc(C(C)(C)C)cc(C)c1CC1=NCCN1	none
COc1ccc(NC(=O)c2cc3ccccc3cc2OC)cc1	none
O=C(CNC(=O)c1nc[nH]c1C(=O)N1CCc2ccccc2C1)OCc1ccccc1	CHRM4 antagonist 29
CCc1nc2c(OCc3ccc(C(=O)OC)cc3)cccn2c1N(C)C(=O)c1ccc(C)cc1	none
CC(C)(C)OC(=O)NCCCC[C@@H](C(=O)NCCCCCCCCCCC(=O)N1CCN(C(=O)OC(C)(C)C)CC1)n1cc(CCO)nn1	none
CCC1Nc2ncnc(N3CCOCC3)c2N(Cc2ccc(Cl)cc2)C1=O (stereo not drawn)	M4 PAM 24.1
CC(C)[C@@H](C(=O)NCC1CCC(C(=O)O)CC1)n1nnc2ccccc2c1=O (stereo partly drawn)	none
CC(OC(=O)Cn1[nH]c(=O)c2ccccc2c1=O)C(=O)c1ccccc1 (stereo not drawn)	CHO-K1 Ca antag 24.0
CCOC(=O)c1c(-c2ccc(C)o2)csc1NC(=O)CSc1nnnn1-c1ccccc1	CHRM4 antagonist 30
CCOC(=O)CSc1ncnc2c1sc1nc(N3CCOCC3)c3c(c12)CCCC3	CHO-K1 Ca antag 34.5, M4 PAM 27.7
CCc1nnc(NS(=O)(=O)c2ccc(NC(=S)NC(=O)/C=C/c3ccc(C(C)C)cc3)cc2)s1	CHRM4 antagonist 27
O=C(Nc1ccccc1)Nc1cc(OCC(F)(F)F)cc(OCC(F)(F)F)c1	CHO-K1 Ca antag 31.9
COc1ccc2noc3c2c1C(=O)c1ccccc1-3	M1 ag parental 22, M4 ag 59, CHRM4 antagonist 36, CHO-K1 Ca antag 26
CC1=C(Sc2ccccn2)C(=O)NC(C)(C)C1	CHO-K1 Ca antag 26.8
Cc1ccccc1OCC(=O)OCC(=O)NCc1ccccc1	none
CC1(C2CC2)NC(=O)N(CC(=O)Nc2ccc(F)cc2F)C1=O (stereo not drawn)	none
O=C(C1CCC(C(=O)N2CCc3ccccc32)CC1)N1CCc2ccccc21 (stereo not drawn)	none
COc1ccc(NS(=O)(=O)c2cccs2)cc1S(=O)(=O)N1CCOCC1	none
CC(C)N1CN(c2ccccc2)C(=S)N(c2ccccc2)C1	M4 PAM 18
COc1ccc(OC)c(/C=N/N=C2\SCC(=O)N2Cc2ccco2)c1	none
O=C(NCc1ccon1)C1CCC(=O)N(CCc2ccc(Cl)cc2)C1 (stereo not drawn)	M4 PAM 16.3
Cc1ccc2nc(SCC(=O)N3CCC(Cc4ccccc4)CC3)nc(=O)n2c1	M4 ag 35
